Potency data for seven compounds are collected here from PubChem BioAssay (Tox21).

A short description of experiment [1]: Nuclear factor erythroid 2-related factor 2/antioxidant responsive element (Nrf2/ARE) small molecule agonists: qHTS cell viability counter screen in human keratinocytes (AID 1919968; active = well fitted curve in the direction sought with a large enough effect in the repeat runs; an effect the other way counts as inactive or inconclusive; note: nearly all actives have a fitted effect of over 55% in size; note: potency is the fitted concentration of half-maximal effect). The method, boiled down:
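Viability counter-screen: KeratinoSens reporter cells, DMSO-delivered compounds, 23 h at 37 C, CellTiter-Fluor fluorescence.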

The nature of experiment [2]: Nuclear factor erythroid 2-related factor 2/antioxidant responsive element (Nrf2/ARE) small molecule agonists: luciferase reporter gene qHTS assay in human keratinocytes (AID 1919969). Note: nearly all actives have a fitted effect of over 35% in size. Note: potency is the fitted concentration of half-maximal effect. For orientation: In a reporter assay the amount or activity of a reporter protein is the signal.
The target of experiment [3] is Gonadotropin-releasing hormone receptor (Homo sapiens) (UniProt P30968). The experiment is described as follows: Human gonadotropin-releasing hormone receptor (GnRHR) small molecule agonists, calcium flux assay in GnRHR-HEK293 cells (AID 1920063). Note: nearly all actives have a fitted effect of over 35% in size. The method, boiled down: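 Tox21-format agonist screen using human GnRHR-expressing HEK293 cells and a fluorescent calcium dye; kinetic 3-min fluorescence reading after compound addition, 15-point concentration series run in triplicate.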
On the technique in general: A change in cytosolic calcium serves as a functional read-out for many receptors and channels.

The target of experiment [4] is KiSS-1 receptor (Homo sapiens) (UniProt Q969F8). The experiment is described as follows: Human kisspeptin (KISS1R) small molecule agonists, calcium flux assay in KISS1R-HEK293 cells (AID 1920064; active = well fitted curve in the direction sought with a large enough effect in the repeat runs; an effect the other way counts as inactive or inconclusive). The essentials:
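Intracellular calcium mobilization in KISS1R-HEK293 cells was recorded by fluorescence (Ex/Em 480/540) for 3 min following compound addition to cells pre-loaded 1 h with calcium dye.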

Experiment [5] can be described thus: G protein-coupled receptor (GPCR) small molecule agonists, calcium flux assay: HEK293 wild type cell line counter screen (AID 1920065). The method, boiled down: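 In this agonist-mode screen, ATP is the positive control and DMSO the vehicle. Cells grow 18 h before a 1 h dye incubation at 37 C; signal is taken at Ex/Em 480/540 over 3 min.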
The nature of experiment [6]: p53 small molecule agonists, cell-based qHTS assay with rat liver microsomes (AID 1963578). The method, boiled down: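 Agonist mode in p53RE-bla reporter cells, with compounds co-incubated 16 h at 37 C alongside 0.5 mg/mL rat liver microsomes and 0.5 mg/mL NADPH (final), followed by a 2 h LiveBLAzer detection step.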
For orientation: Quantitative high-throughput screening tests each substance at several concentrations.

Experiment [7] is described as follows: p53 small molecule agonists, cell-based qHTS assay with human liver microsomes: qHTS cell viability counter screen (AID 1963579). Note: nearly all actives have a fitted effect of over 45% in size. Note: potency is the fitted concentration of half-maximal effect. The method, boiled down: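 Metabolically activated exposure: compounds, human liver microsomes and NADPH (0.5 mg/mL final apiece) were added to p53RE-bla cells seeded 5 h earlier, left 16 h at 37 C, and then assessed for viability by CellTiter-Glo luminescence.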

The nature of experiment [8]: p53 small molecule agonists, cell-based qHTS assay with rat liver microsomes: qHTS cell viability counter screen (AID 1963580). Note: nearly all actives have a fitted effect of over 45% in size. Note: potency is the fitted concentration of half-maximal effect. The essentials:
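p53RE-bla HCT-116 cells were exposed 16 h at 37 C to compounds with rat liver microsomes (0.5 mg/mL) and NADPH (0.5 mg/mL). Viability was measured in the same wells as ATP content by CellTiter-Glo luminescence.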

Experiment [9] can be described thus: p53 small molecule agonists, cell-based qHTS assay: qHTS cell viability counter screen (AID 1963581). Note: nearly all actives have a fitted effect of over 45% in size. Note: potency is the fitted concentration of half-maximal effect. The method, boiled down: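 Compounds are pinned onto HCT-116 p53RE-bla cells and left 16 h at 37 C. Following the reporter FRET read, ATP is quantified by CellTiter-Glo luminescence after 30 min at room temperature.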
Experiment [10] in a line: p53 small molecule agonists, cell-based qHTS assay (AID 1963582; active = well fitted activation curve with a large enough effect in the signal ratio in the repeat runs, not every such curve was filed as active; the % refers to the signal ratio). The essentials: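 Agonist activity was scored from beta-lactamase FRET fluorescence in p53RE-bla cells treated 16 h at 37 C with compounds in DMSO, substrate incubation being 2 h at room temperature.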
Experiment [11] has as its target 5-hydroxytryptamine receptor 2A (Homo sapiens) (UniProt P28223). The experiment in a line: 5-hydroxytryptamine receptor 2A (HTR2A) small molecule antagonists, cell-based qHTS assay (AID 1963586). Note: nearly all actives have a fitted effect of over 45% in size. The method, boiled down: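 Antagonist-mode intracellular calcium assay: DOI (4 nM) added after 5 min compound pre-incubation at room temperature to dye-loaded HTR2A-CHO cells. Fluorescence followed for 3 min, sampled every second.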

In experiment [12] the target is Muscarinic acetylcholine receptor M1 (Homo sapiens) (UniProt P11229). The experiment in a line: Cholinergic receptor muscarinic 1 (CHRM1) small molecule antagonists, cell-based qHTS assay (AID 1963588). Note: nearly all actives have a fitted effect of over 40% in size. The essentials:
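CHRM1-CHO calcium-flux assay, antagonist mode. Cells were seeded 18 h, dye-loaded 1 h at 37 C and given compound for 5 min at RT, then acetylcholine was added at 50nM. FDSS fluorescence was read 3 min; 15 concentrations, three runs.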

Experiment [13] has the same target. The experiment in a line: Cholinergic receptor muscarinic 1 (CHRM1) small molecule agonists, cell-based qHTS assay (AID 1963589). Note: nearly all actives have a fitted effect of over 35% in size. The essentials:
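Stable CHRM1-CHO cells (human receptor) were incubated 18 h, dye-loaded for 1 h at 37 C and exposed to test compounds for agonist activity, with calcium-dependent fluorescence followed kinetically.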

A short description of experiment [14]: cAMP Responsive Elements (CRE) small molecule agonists, cell-based qHTS assay (AID 1963590). The method, boiled down:
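FRET-based beta-lactamase readout (LiveBLAzer B/G, 2 h RT) quantified CRE activation in HEK 293T CRE-bla cells after 3 h treatment with DMSO-dissolved compounds.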

The target of experiment [15] is Beta-2 adrenergic receptor (Homo sapiens) (UniProt P07550). The experiment in a line: Adrenergic beta2 receptor (ADRB2) small molecule antagonists, cell-based qHTS assay (AID 1963592). Note: series mostly up to about 92 µM; nearly all actives have a fitted effect of over 50% in size. The essentials: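 Cells (CHO, stable ADRB2 overexpression) incubated 18-20hr at 37C; compounds added from DMSO; agonist mix (1nM isoproterenol, 100uM IBMX, 25uM Ro-20-1724) added; 0.5hr RT; d2-cAMP and anti-cAMP-cryptate added; 1hr RT; 665/615 nm read.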

The target is the same in experiment [16]. The experiment in a line: Adrenergic beta2 receptor (ADRB2) small molecule agonists, cell-based qHTS assay (AID 1963593).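 Note: CHO cells stably overexpressing human ADRB2.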 The essentials:
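CHO cells stably over-expressing ADRB2 were plated overnight at 37C, then dosed with compounds plus a stimulation mix containing 100uM IBMX and 25uM Ro-20-1724 for 0.5hr at room temperature. cAMP was measured by HTRF competition, 1hr.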

In experiment [17] the target is D(2) dopamine receptor (Homo sapiens) (UniProt P14416). The experiment is described as follows: Dopamine D2 receptor (DRD2) small molecule agonists, cell-based qHTS assay (AID 1963594). Note: nearly all actives have a fitted effect of over 35% in size. The essentials:
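HEK293 cells stably expressing human DRD2, pre-treated with PDE inhibitor Ro20-1724 (0.1 mM final) and compound 10 min at room temperature, then stimulated with NKH477 (200nM […]) for 30 min. cAMP read by HTRF (665/620 nm).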

For experiment [18] the target is unchanged. The experiment in a line: Dopamine D2 receptor (DRD2) small molecule antagonists, cell-based qHTS assay (AID 1963595; active = well fitted inhibition curve with a large enough effect in the signal ratio in the repeat runs, with a control signal flat; the % refers to the signal ratio). The essentials: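 Stable D2 receptor HEK293 line, 24 h after seeding. Compound preincubated 10 min, then quinpirole (12 nM) with forskolin analogue NKH477 (200 nM), 30 min, room temperature. Detection by time-resolved FRET of cAMP.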

Experiment [19] addresses 5-hydroxytryptamine receptor 2A (Homo sapiens) (UniProt P28223). The experiment in a line: 5-hydroxytryptamine receptor 2A (HTR2A) small molecule agonists, cell-based qHTS assay (AID 1963587). Note: nearly all actives have a fitted effect of over 30% in size. The method, boiled down: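 CHO cells stably expressing human HTR2A, plated 18 h, loaded with calcium dye 1 h at 37 C. Agonist mode: compounds added and intracellular calcium fluorescence recorded kinetically for 2 min at 1 sec intervals.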

Experiment [20] can be described thus: cAMP Responsive Elements (CRE) small molecule antagonists, cell-based qHTS assay (AID 1963591; active = well fitted inhibition curve with a large enough effect in the signal ratio in the repeat runs, not every such curve was filed as active; the % refers to the signal ratio). The essentials:
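qHTS in CRE-bla HEK 293T cells: compound in DMSO, then 0.25 uM NKH477 (final), 3 h at 37 °C/5% CO2; beta-lactamase FRET read-out after 2 h substrate incubation.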

Records with an inconclusive call do not appear. Activity calls are given as the source filed them. Unless noted, calls come from the whole dose curve.

Chain of D(2) dopamine receptor (Homo sapiens) (P14416 whole entry, looked up): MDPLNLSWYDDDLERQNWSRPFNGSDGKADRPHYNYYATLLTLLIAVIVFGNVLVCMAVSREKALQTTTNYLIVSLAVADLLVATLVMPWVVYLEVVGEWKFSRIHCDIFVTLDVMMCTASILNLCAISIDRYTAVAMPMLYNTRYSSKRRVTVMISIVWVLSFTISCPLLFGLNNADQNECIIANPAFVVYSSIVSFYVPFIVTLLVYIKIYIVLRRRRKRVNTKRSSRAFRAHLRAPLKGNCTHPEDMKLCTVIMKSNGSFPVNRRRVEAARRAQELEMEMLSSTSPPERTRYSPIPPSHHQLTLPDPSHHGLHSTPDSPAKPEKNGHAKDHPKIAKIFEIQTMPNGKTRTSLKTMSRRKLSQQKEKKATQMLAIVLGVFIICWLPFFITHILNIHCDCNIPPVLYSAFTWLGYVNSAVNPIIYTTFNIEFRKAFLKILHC
Chain of KiSS-1 receptor (Homo sapiens) (Q969F8 whole entry, looked up): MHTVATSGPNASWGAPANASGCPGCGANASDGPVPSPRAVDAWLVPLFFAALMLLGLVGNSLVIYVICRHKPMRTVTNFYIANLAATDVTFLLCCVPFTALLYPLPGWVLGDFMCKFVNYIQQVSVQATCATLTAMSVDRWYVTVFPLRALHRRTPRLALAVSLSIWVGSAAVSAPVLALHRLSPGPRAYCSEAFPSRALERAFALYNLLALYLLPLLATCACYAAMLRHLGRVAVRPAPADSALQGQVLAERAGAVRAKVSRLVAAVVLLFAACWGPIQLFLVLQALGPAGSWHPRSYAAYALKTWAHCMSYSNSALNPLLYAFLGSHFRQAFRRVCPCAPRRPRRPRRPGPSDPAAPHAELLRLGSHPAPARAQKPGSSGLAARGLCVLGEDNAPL
Chain of 5-hydroxytryptamine receptor 2A (Homo sapiens) (P28223 whole entry, looked up): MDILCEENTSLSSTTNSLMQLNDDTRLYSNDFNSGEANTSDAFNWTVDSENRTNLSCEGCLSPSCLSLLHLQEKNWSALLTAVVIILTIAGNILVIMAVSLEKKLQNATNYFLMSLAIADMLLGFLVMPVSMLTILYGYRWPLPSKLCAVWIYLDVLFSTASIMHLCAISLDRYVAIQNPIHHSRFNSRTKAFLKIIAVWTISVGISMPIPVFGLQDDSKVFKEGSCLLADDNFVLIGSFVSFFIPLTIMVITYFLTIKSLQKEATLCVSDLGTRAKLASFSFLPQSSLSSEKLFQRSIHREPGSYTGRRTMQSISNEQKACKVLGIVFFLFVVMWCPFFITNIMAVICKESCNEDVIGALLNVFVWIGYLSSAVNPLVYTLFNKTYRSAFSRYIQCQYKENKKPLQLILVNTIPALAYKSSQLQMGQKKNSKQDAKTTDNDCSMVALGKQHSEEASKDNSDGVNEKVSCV
Chain of Gonadotropin-releasing hormone receptor (Homo sapiens) (P30968 whole entry, looked up): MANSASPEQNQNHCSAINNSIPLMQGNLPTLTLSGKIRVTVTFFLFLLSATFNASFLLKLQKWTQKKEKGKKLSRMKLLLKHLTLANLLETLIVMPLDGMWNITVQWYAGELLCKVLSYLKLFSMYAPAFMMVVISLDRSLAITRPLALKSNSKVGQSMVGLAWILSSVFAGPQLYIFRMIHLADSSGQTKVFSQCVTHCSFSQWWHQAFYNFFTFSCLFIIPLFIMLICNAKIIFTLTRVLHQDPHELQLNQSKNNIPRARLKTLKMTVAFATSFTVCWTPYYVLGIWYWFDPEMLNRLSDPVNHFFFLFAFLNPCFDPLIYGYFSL
Chain of Beta-2 adrenergic receptor (Homo sapiens) (P07550 whole entry, looked up): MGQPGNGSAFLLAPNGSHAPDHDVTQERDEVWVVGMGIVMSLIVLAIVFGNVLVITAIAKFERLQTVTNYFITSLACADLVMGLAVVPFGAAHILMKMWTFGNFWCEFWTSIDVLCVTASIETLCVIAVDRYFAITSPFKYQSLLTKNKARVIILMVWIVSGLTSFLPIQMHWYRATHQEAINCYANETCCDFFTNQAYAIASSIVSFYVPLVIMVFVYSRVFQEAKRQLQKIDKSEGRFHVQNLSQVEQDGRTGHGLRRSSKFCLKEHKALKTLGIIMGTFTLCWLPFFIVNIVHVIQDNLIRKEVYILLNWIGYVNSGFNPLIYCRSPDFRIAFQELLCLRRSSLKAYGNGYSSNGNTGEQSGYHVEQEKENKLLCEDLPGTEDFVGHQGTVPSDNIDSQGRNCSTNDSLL
Chain of Muscarinic acetylcholine receptor M1 (Homo sapiens) (P11229 whole entry, looked up): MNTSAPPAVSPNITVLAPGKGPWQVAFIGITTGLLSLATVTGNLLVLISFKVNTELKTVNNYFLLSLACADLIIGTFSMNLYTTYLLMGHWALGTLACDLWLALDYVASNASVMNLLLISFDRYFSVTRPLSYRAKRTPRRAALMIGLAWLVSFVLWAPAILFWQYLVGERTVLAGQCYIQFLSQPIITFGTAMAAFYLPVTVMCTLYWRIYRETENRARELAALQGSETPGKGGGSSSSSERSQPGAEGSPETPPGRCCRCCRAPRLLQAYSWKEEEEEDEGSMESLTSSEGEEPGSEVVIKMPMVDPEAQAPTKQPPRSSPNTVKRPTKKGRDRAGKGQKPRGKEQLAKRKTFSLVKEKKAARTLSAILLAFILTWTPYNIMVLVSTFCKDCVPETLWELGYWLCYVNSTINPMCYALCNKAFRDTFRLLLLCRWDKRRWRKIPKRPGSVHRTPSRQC

As for `CCCCCCCCCCCCN(CCCCCCCCCCCC)CCCCCCCCCCCC`, the Potency entry in [1], in [2], in experiment [3], in [4], in experiment [5] and in experiment [6] was “inactive” each time. The Potency result in experiment [7], in [8], in experiment [9], in experiment [10], in experiment [11] and in [12] was “inactive” throughout. In addition, the Potency result in experiment [13], in experiment [14], in experiment [15], in experiment [16], in [17] and in experiment [18] was “inactive” in each case.
With `CCCCCC/C=C\CCCCCCCC(=O)O`, the Potency result in experiment [1], in [2], in experiment [3], in experiment [4], in experiment [5] and in [6] was “inactive” each time. Moreover, the Potency entry in experiment [7], in [8], in experiment [9], in experiment [10], in experiment [11] and in experiment [19] was “inactive” each time. Besides, the Potency entry in experiment [12], in experiment [13], in experiment [14], in experiment [15], in experiment [16] and in [17] was “inactive” in each case. Further, in experiment [18], the Potency result was “inactive”.
In the case of `CCCOC(=O)CCCCC(=O)OCCC`, the Potency result in [1], in experiment [2], in [3], in [4], in experiment [5] and in experiment [6] was “inactive” each time. The Potency entry in experiment [7], in experiment [8], in [9], in [10], in experiment [11] and in experiment [19] was “inactive” each time. For the same compound, the Potency entry in experiment [12], in [13], in experiment [14], in experiment [20], in experiment [15] and in experiment [17] was “inactive” throughout. Further, the Potency entry in experiment [18] was “inactive”.
For `C[C@@H]1C[C@H]2[C@@H]3CCC4=CC(=O)C=C[C@]4(C)[C@@]3(F)[C@@H](O)C[C@]2(C)[C@@]1(O)C(=O)COC(=O)c1ccncc1`, the Potency entry in experiment [1], in experiment [2], in [3], in experiment [4], in [5] and in [6] was “inactive” throughout. The Potency entry in experiment [7], in experiment [8], in experiment [9], in experiment [10], in experiment [19] and in experiment [12] was “inactive” throughout. The Potency result in experiment [13], in [14], in experiment [20], in [15] and in [18] was “inactive” throughout.
On to `CC(=O)NC1(c2cccc(F)c2)CCN(CC[C@@]2(c3ccc(Cl)c(Cl)c3)CN(c3ccccc3)C(=O)CO2)CC1`, for which the Potency was 48.7 µM (active) in experiment [1] and 36.5 µM (active) in experiment [9]. Also, the Potency result in experiment [2], in experiment [3], in experiment [4], in experiment [5], in experiment [6] and in experiment [7] was “inactive” each time. For the same compound, the Potency entry in experiment [8], in [10], in experiment [19], in experiment [12], in experiment [13] and in experiment [17] was “inactive” each time. The Potency result in experiment [18] was “inactive”.
Consider `CCN=C1C=CC(=C(c2ccc(N(CC)CC)cc2)c2ccc(N(CC)CC)cc2)c2ccccc21`, for which the Potency in experiment [1] is 19.2 µM (active); in experiment [7], 22.8 µM (active); in experiment [8] it was 40.5 µM (active); in experiment [9], 36.1 µM (active). For the same compound, the Potency entry in experiment [2], in [3], in [4], in experiment [5], in [6] and in [11] was “inactive” in each case. In addition, the Potency entry in experiment [19], in experiment [12] and in experiment [13] was “inactive” each time.
With `CCCCN`, the Potency result in [1], in experiment [3], in experiment [4], in [5], in experiment [6] and in experiment [7] was “inactive” each time. Besides, the Potency entry in experiment [8], in experiment [9], in [10], in experiment [11], in [19] and in experiment [13] was “inactive” each time. Also, the Potency entry in experiment [14], in [20], in experiment [15], in experiment [17] and in [18] was “inactive” each time. Besides, in [2], the Potency was 36.3 µM (active).
